# Experimental data taken from ChEMBL document CHEMBL3988442, “University of Dundee, Small-Polar-MMV Screening Library” (2021).
# The campaign covered roughly 69,000 compounds. About 1,000 (1.4%) showed an effect of 50% or more. The list comes from a sample in which strong results are over-represented; it also holds similar structures and randomly drawn compounds.
# System: Leishmania donovani
# Assay: Leishmania intramacrophage assay
# Type: functional, organism-based
# Parameters: scale not given: in the data most compounds retested in dose-response had high values
smiles,measurement,setting,value
O=C(C1CCOCC1)N1CC[C@H](O)[C@@H]1Cc1cccnc1,Percent Effect,"30.3 µM, […]",25.33%
Cc1noc(C)c1CN(C)c1ncnc2onc(C)c12,Percent Effect,"30.3 µM, […]",-10.33%
O=C(c1cscn1)N1C[C@H](OCc2cccnc2)[C@H]2COC[C@H]21,Percent Effect,"30.3 µM, […]",-0.3632%
COc1cccc(C(C(=O)O)N2CCC(Cn3cccn3)CC2)c1OC (stereo not given),Percent Effect,"30.3 µM, […]",3.274%
COc1c(Cl)cccc1NCc1csc(NC(C)=O)n1,Percent Effect,"30.3 µM, […]",71.24%
CNc1nc(CNC(=O)Nc2cccc(Cl)c2OC)cs1,Percent Effect,30 µM,28.86%
COc1c(Cl)cccc1NCc1csc(C)n1,Percent Effect,"30.3 µM, […]",-4.371%
CCc1ccc(C(=O)N2CCCC2c2c(C)nn(C)c2OC)o1 (stereo not given),Percent Effect,"30.3 µM, […]",16.94%
O=C(c1ccccn1)N1C[C@@H]2CC[C@H](C1)N(C(=O)Cc1cccs1)C2,Percent Effect,"30.3 µM, […]",-16.24%
COc1ccc(-c2ccnc3nc(N4CCCC4)[nH]c(=O)c23)cc1OC,Percent Effect,"30.3 µM, […]",26.43%
COc1ccc(-c2ccnc3nc(N4CCCCC4)[nH]c(=O)c23)cc1,Percent Effect,"30.3 µM, […]",8.173%
COc1ccccc1-c1ccnc2nc(N3CCCCC3)[nH]c(=O)c12,Percent Effect,"30.3 µM, […]",64.29%
CCCN1CCCC1Cn1nc(C)cc1C (stereo not given),Percent Effect,30 µM,21.44%
O=S(=O)(c1ccccc1Br)N1CCC2(CC1)OCCS2,Percent Effect,"30.3 µM, […]",-12.48%
CCCN1CCN(CC(O)c2ccc(OC(F)(F)F)cc2)CC1 (stereo not given),Percent Effect,"30.3 µM, […]",27.81%
COCCN1CCN(CC(O)c2ccc(OC(F)(F)F)cc2)CC1 (stereo not given),Percent Effect,"30.3 µM, […]",52.28%
OCCN1CCN(CC(O)c2ccc(OC(F)(F)F)cc2)CC1 (stereo not given),Percent Effect,"30.3 µM, […]",19.69%
Cc1nc(CCN(C)C(=O)CN2CCCCCC2)no1,Percent Effect,"30.3 µM, […]",28.54%
CC(C)(C)NC(=O)NC(=O)CNc1c(F)cccc1N1CCCC1,Percent Effect,"30.3 µM, […]",14.38%
Cn1nc2c(cc1=O)CN(c1ncnc3ccsc13)CC2,Percent Effect,"30.3 µM, […]",15.92%
CCn1nc2c(cc1=O)CN(c1ncnc3ccsc13)CC2,Percent Effect,"30.3 µM, […]",42.12%
CCCn1nc2c(cc1=O)CN(c1ncnc3ccsc13)CC2,Percent Effect,"30.3 µM, […]",56.14%
Cc1nc([C@@H]2C[C@@H]3CCN(C(=O)c4ccnnc4)C[C@H]3O2)sc1C,Percent Effect,"30 µM, 30.03 µM",6.612%
CCN1C[C@H]2CCN(C(=O)NC3CCCC3)CC[C@H]2S1(=O)=O,Percent Effect,"30 µM, 30.03 µM",-4.578%
CNC(=O)C1Cn2ccnc2C2(CCN(Cc3cccc(C)n3)CC2)O1.O=C(O)C(F)(F)F (stereo not given),Percent Effect,"30 µM, 30.03 µM",-9.841%
N#CC1CCCN(c2nc(-c3ccccc3)nc3c2CCNCC3)C1 (stereo not given),Percent Effect,"30 µM, 30.03 µM",83.36%
NCC1CCCN(c2nc(-c3ccccc3)nc3c2CCNCC3)C1 (stereo not given),Percent Effect,"30.3 µM, […]",17.41%
NCC1CN(c2nc(-c3ccccc3)nc3c2CCNCC3)CCO1 (stereo not given),Percent Effect,"30 µM, 30.03 µM",6.18%
CCOCCCNC(=O)c1cc(Br)c2c(c1)OCCO2,Percent Effect,"30.3 µM, […]",32.12%
CCC(C)(C)NC(=O)Cn1nc(C)nc1-c1ccccc1,Percent Effect,"30.3 µM, […]",-5.337%
CC1(C)CNC(=O)c2nc(CCN3CCC(O)CC3)[nH]c2C1,Percent Effect,"30.3 µM, […]",-12%
O=C1[C@@H]2CN(Cc3cc4ccccc4o3)C[C@]2(C(=O)O)CN1CC1CC1,Percent Effect,"30.3 µM, […]",10.9%
CSCC[C@H](NC(C)=O)c1nc(CCc2ccccc2)n[nH]1,Percent Effect,"30.3 µM, […]",10.23%
NC(=O)c1ccccc1NC(=O)CCN1CCN(CCO)CC1,Percent Effect,"30.3 µM, […]",10.76%
Cc1ccoc1C(=O)NCCS(=O)(=O)N1CCSCC1,Percent Effect,"30.3 µM, […]",62.05%
O=C(O)C(F)(F)F.O=C(O)C(F)(F)F.O=C(c1cccnc1)N1CCC[C@]2(C[C@H](Oc3ncccc3F)CO2)C1,Percent Effect,"30.3 µM, […]",55.01%
COCCCNC(=O)Cc1nc(-c2ccncc2)n[nH]1,Percent Effect,"30.3 µM, […]",-25.69%
CSCCC1c2nc[nH]c2CCN1Cc1cc(Cl)ccc1O (stereo not given),Percent Effect,"30 µM, 30.03 µM",8.861%
O=C(O)c1cnc(OCC2CC2)c(Br)c1,Percent Effect,"30.3 µM, […]",4.629%
O=C(NCC1CC1)Nc1cccc(N2CCN(CC3CC3)CC2)c1,Percent Effect,"30 µM, 30.03 µM",-6.352%
NC(=O)C1CCN(S(=O)(=O)c2cnn(-c3ccccc3)c2)C1 (stereo not given),Percent Effect,"30.3 µM, […]",30.89%
Cc1ncc(C)c(N2CCCC(CO)(Cc3cccc(Cl)c3)C2)n1 (stereo not given),Percent Effect,"30 µM, 30.03 µM",20.29%
Cc1nc(CN(C)C)cc(N2CCCC(COc3ccc(F)cc3)C2)n1 (stereo not given),Percent Effect,"30.3 µM, […]",-8.427%
CCOC1(C)C(=O)c2ccccc2N1Nc1ccccc1C(=O)CC (stereo not given),Percent Effect,"30.3 µM, […]",19.56%
CCS(=O)(=O)N1C[C@@H](c2ccccc2)[C@@]2(CCNC2=O)C1,Percent Effect,"30.3 µM, […]",42.69%
CNC(=O)CN1CCC(OCc2ccc(Cl)c(Cl)c2)CC1,Percent Effect,"30.3 µM, […]",23.39%
CC(Nc1nc(-c2ccncc2)nc2c1CCNC2)c1ccccc1 (stereo not given),Percent Effect,"30.3 µM, […]",41.34%
Cc1cnn(CCNCC(O)c2cccc(Br)c2)c1 (stereo not given),Percent Effect,"30.3 µM, […]",97.73%
CO[C@H]1[C@@H]2CC[C@H]1CN(c1nc(C)nc3sccc13)C2,Percent Effect,"30.3 µM, […]",56.76%
CC(NCc1ccc(OCC(N)=O)cc1)c1ccc(Cl)cc1.Cl (stereo not given),Percent Effect,"30.3 µM, […]",32.34%
O=C(O)C(F)(F)F.O=C(c1ccnnc1)N1CCN2C[C@H](Oc3cccc(F)c3)C[C@H]2C1,Percent Effect,"30 µM, 30.03 µM",5.462%
O=C(CNC(=O)C1CCCC1)NCc1cnn(-c2ccc(F)cc2F)c1,Percent Effect,"30.3 µM, […]",-11%
C[C@@H]1CN(Cc2cccc(F)c2)C[C@]12CCN(Cc1cccnc1)C2=O.O=C(O)C(F)(F)F.O=C(O)C(F)(F)F,Percent Effect,"30.3 µM, […]",-0.6911%
Cc1ccccc1OCC1CCCN(C(=O)CN(C)C2CCNCC2)C1 (stereo not given),Percent Effect,"30.3 µM, […]",83.48%
O=C1CC(c2cccnc2)c2c(c(C(=O)O)cn2-c2ccccc2)N1 (stereo not given),Percent Effect,"30 µM, 30.03 µM",-20.51%
CC(C)c1nc(C(=O)N2C[C@H]3CC[C@@H]2CN(C2CCOCC2)C3)cs1,Percent Effect,"30.3 µM, […]",12.76%
CS(=O)(=O)N1CCO[C@@H]2CN(C(=O)N3CCOCC3)CC[C@@H]2C1,Percent Effect,"30.3 µM, […]",41.23%
N#Cc1cnc2cc(F)cc(F)c2c1NC1CCN(CC(N)=O)CC1,Percent Effect,"30.3 µM, […]",21.49%
Cc1ccc(-n2cnc(Cl)c2CO)cc1,Percent Effect,"30.3 µM, […]",12.87%
O=C(O)C(F)(F)F.O=C(c1cccc(Cl)c1)N1CC[C@H]2[C@H]1CCN2CC1CC1,Percent Effect,"30.3 µM, […]",23.02%
Cc1nc(-c2cncnc2C2CCCNC2)no1.Cl.Cl (stereo not given),Percent Effect,"30.3 µM, […]",9.405%
CNc1nc(C(=O)N2C[C@H]3CC[C@@H]2CN(S(C)(=O)=O)C3)cs1,Percent Effect,"30.3 µM, […]",50.94%
CS(=O)(=O)NC[C@]12COC[C@H]1CN(CC1CCCC1)C2.O=C(O)C(F)(F)F,Percent Effect,"30 µM, 30.03 µM",-6.018%
CS(=O)(=O)NC[C@]12COC[C@H]1CN(CCc1ccccc1)C2.O=C(O)C(F)(F)F,Percent Effect,"30.3 µM, […]",17.9%
CS(=O)(=O)NC[C@]12COC[C@H]1CN(CC1CCC1)C2.O=C(O)C(F)(F)F,Percent Effect,"30.3 µM, […]",80.19%
